From the supplement of paper PMC8728848
The entries come from a sample that favours the strongest signals as a whole.

What was measured:
Assay in all cases: glycan array binding signal (z-score within array); higher = stronger binding
Conditions in all cases: glycan notation: IUPAC condensed, linker removed
[1] = target: Fuc(a1-2)Gal(b1-3)GlcNAc(b1-3)[Neu5Ac(a2-6)Gal(b1-4)GlcNAc(b1-6)]Gal(b1-4)Glc
Summary of the method: (§1)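 From the Consortium for Functional Glycomics database, 3228 arrays were curated, keeping only those whose protein sequence was available. Binding is given as a within-array Z-score averaged across arrays sharing a protein sequence and across linkers. Negative Z-scores can be read as non-binding.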

[2] = target: Fuc(a1-2)Gal(b1-4)GlcNAc(b1-2)Man
Summary of the method: as §1

[3] = target: Fuc(a1-2)Gal(b1-4)GlcNAc(b1-3)Gal(b1-4)GlcNAc
Summary of the method: as §1

[4] = target: Fuc(a1-2)Gal(b1-4)[Fuc(a1-3)]GlcNAc
Summary of the method: as §1

[5] = target: Fuc(a1-2)Gal6S(b1-3)GlcNAc
Summary of the method: as §1

[6] = target: Fuc(a1-2)Gal6S(b1-3)GlcNAc6S
Summary of the method: as §1

[7] = target: Fuc(a1-2)[Gal(a1-3)]Gal(b1-4)Glc
Summary of the method: as §1

[8] = target: Fuc(a1-2)[Gal(a1-3)]Gal(b1-4)GlcNAc(b1-3)[Fuc(a1-2)[Gal(a1-3)]Gal(b1-4)GlcNAc(b1-6)]GalNAc
Summary of the method: as §1

[9] = target: Fuc(a1-2)[GalNAc(a1-3)]Gal(b1-4)GlcNAc(b1-3)Gal(b1-4)GlcNAc
Summary of the method: as §1

[10] = target: Fuc(a1-2)[GalNAc(b1-3)]Gal
Summary of the method: as §1

[11] = target: Fuc(a1-3)[Gal(b1-4)]GlcNAc(b1-3)Gal(b1-3)[Fuc(a1-4)]GlcNAc
Summary of the method: as §1

Gal(b1-2)Gal = target: Gal(b1-2)Gal
Summary of the method: as §1

[12] = target: Gal(b1-3)GalNAc(a1-3)[Fuc(a1-2)]Gal(b1-4)Glc
Summary of the method: as §1

[13] = target: Gal(b1-3)GlcNAc(b1-3)Gal(b1-4)GlcNAc(b1-3)Gal(b1-4)GlcNAc(b1-2)[Gal(b1-3)GlcNAc(b1-3)Gal(b1-4)GlcNAc(b1-3)Gal(b1-4)GlcNAc(b1-6)]Man(a1-6)[Gal(b1-3)GlcNAc(b1-3)Gal(b1-4)GlcNAc(b1-3)Gal(b1-4)GlcNAc(b1-2)Man(a1-3)]Man(b1-4)GlcNAc(b1-4)[Fuc(a1-6)]GlcNAc
Summary of the method: as §1

[14] = target: Gal(b1-3)GlcNAc(b1-3)Gal(b1-4)[Fuc(a1-3)]GlcNAc
Summary of the method: as §1

[15] = target: Gal(b1-3)[Fuc(a1-4)]GlcNAc(b1-3)Gal(b1-4)[Fuc(a1-3)]GlcNAc
Summary of the method: as §1

Gal(b1-4)Gal = target: Gal(b1-4)Gal
Summary of the method: as §1

[16] = target: Gal(b1-4)GalNAc(b1-3)[Fuc(a1-2)]Gal(b1-4)GlcNAc
Summary of the method: as §1

Gal(b1-4)Glc = target: Gal(b1-4)Glc
Summary of the method: as §1

Gal(b1-4)GlcNAc(b1-2)Man = target: Gal(b1-4)GlcNAc(b1-2)Man
Summary of the method: as §1

[17] = target: Gal(b1-4)GlcNAc(b1-2)Man(a1-3)[Gal(b1-4)GlcNAc(b1-2)Man(a1-6)][Gal(b1-4)GlcNAc(b1-4)]Man(b1-4)GlcNAc(b1-4)[Fuc(a1-6)]GlcNAc
Summary of the method: as §1

[18] = target: Gal(b1-4)GlcNAc(b1-2)Man(a1-3)[Man(a1-6)]Man(b1-4)GlcNAc(b1-4)GlcNAc
Summary of the method: as §1

[19] = target: Gal(b1-4)GlcNAc(b1-2)[Gal(b1-4)GlcNAc(b1-4)]Man(a1-3)[Gal(b1-4)GlcNAc(b1-2)Man(a1-6)]Man(b1-4)GlcNAc(b1-4)GlcNAc
Summary of the method: as §1

[20] = target: Gal(b1-4)GlcNAc(b1-2)[Gal(b1-4)GlcNAc(b1-4)]Man(a1-3)[GlcNAc(b1-4)][Gal(b1-4)GlcNAc(b1-2)[Gal(b1-4)GlcNAc(b1-6)]Man(a1-6)]Man(b1-4)GlcNAc(b1-4)GlcNAc
Summary of the method: as §1

[21] = target: Gal(b1-4)GlcNAc(b1-3)Gal(b1-4)GlcNAc(b1-2)Man(a1-3)[Gal(b1-4)GlcNAc(b1-3)Gal(b1-4)GlcNAc(b1-2)Man(a1-6)]Man(b1-4)GlcNAc(b1-4)[Fuc(a1-6)]GlcNAc
Summary of the method: as §1

[22] = target: Gal(b1-4)GlcNAc(b1-3)Gal(b1-4)GlcNAc(b1-2)[Gal(b1-4)GlcNAc(b1-3)Gal(b1-4)GlcNAc(b1-6)]Man(a1-6)[Gal(b1-4)GlcNAc(b1-3)Gal(b1-4)GlcNAc(b1-2)Man(a1-3)]Man(b1-4)GlcNAc(b1-4)GlcNAc
Summary of the method: as §1

[23] = target: Gal(b1-4)GlcNAc(b1-3)Gal(b1-4)GlcNAc(b1-3)Gal(b1-4)GlcNAc
Summary of the method: as §1

[24] = target: Gal(b1-4)GlcNAc(b1-6)GalNAc
Summary of the method: as §1

B1: Mermaid2 (Stilbonema majum) (protein)
chain: MGSSHHHHHHSSGLVPRGSHMAASGWLRSPQGTVVKLYRRSLSWSKADEFCKDVDGRLVVDRTADMHLFLIKNVLKEKKSRVWVGLRRTAPHSRTWIWSDGTRQNEDDLNTNLWLRDEPNDAAGEEECALFMYSPWEKAWGLNDYLCRGGCRSYQFICEKGIR
glycan array binding signal (z-score) [1]: 0.333
glycan array binding signal (z-score) [2]: 1.76
glycan array binding signal (z-score) [3]: -0.575
glycan array binding signal (z-score) [4]: 0.558
glycan array binding signal (z-score) [5]: -0.388
glycan array binding signal (z-score) [6]: 4.48
glycan array binding signal (z-score) [7]: -0.23
glycan array binding signal (z-score) [8]: -0.477
glycan array binding signal (z-score) [9]: -0.302
glycan array binding signal (z-score) [10]: -0.551
glycan array binding signal (z-score) [11]: -0.144
glycan array binding signal (z-score) (Gal(b1-2)Gal): -0.539
glycan array binding signal (z-score) [12]: 3.31
glycan array binding signal (z-score) [13]: 4.69
glycan array binding signal (z-score) [14]: -0.471
glycan array binding signal (z-score) [15]: -0.152
glycan array binding signal (z-score) (Gal(b1-4)Gal): 6.71
glycan array binding signal (z-score) [16]: 0.467
glycan array binding signal (z-score) (Gal(b1-4)Glc): -0.205
glycan array binding signal (z-score) (Gal(b1-4)GlcNAc(b1-2)Man): 1.07
glycan array binding signal (z-score) [17]: -0.652
glycan array binding signal (z-score) [18]: 3.75
glycan array binding signal (z-score) [19]: 0.034
glycan array binding signal (z-score) [20]: -0.17
glycan array binding signal (z-score) [21]: -0.278
glycan array binding signal (z-score) [22]: 5.21
glycan array binding signal (z-score) [23]: 0.308
glycan array binding signal (z-score) [24]: -0.317
